Source: PubChem BioAssay (EPA / NIEHS)
“And” between values parts separate entries of the source, which are not always exact repeats. Equal entries are not always repeated. Results filed as inconclusive are left out. More than one record can exist for a structure, and the calls need not agree. The source made the active and inactive calls. The calls were made as follows, unless noted: active = hit-call score of the fitted dose curve at least 0.9, where 1 is the maximum; inactive = score below 0.9.

What was measured:
[1] = read-out: Interleukin-8 (IL8), CXCL8 (gene 3576); assay: BSK_3C_IL8: BioMAP Diversity Plus: 3C Assay for Interleukin-8 (IL8) Biomarker Activity (AID 2283020); conditions: primary human endothelial cells (HUVEC); actives raise or lower the signal
Procedure, shortened: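 HUVEC, 3C stimulation; 24 h compound exposure; IL-8 read by ELISA; gain or loss of signal fitted relative to DMSO control.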

[2] = read-out: Monokine induced gamma interferon (MIG), CXCL9 (gene 4283); assay: BSK_3C_MIG: BioMAP Diversity Plus: 3C Assay for Monokine induced gamma interferon (MIG) Biomarker Activity (AID 2283021); conditions: primary human endothelial cells (HUVEC); actives raise or lower the signal;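 as to AC50: MIG protein level measured by immunoassay in the treated endothelial cultures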
Procedure, shortened: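 HUVEC, 3C system; 24 h chemical exposure; MIG by ELISA; bidirectional fit vs DMSO baseline.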

[3] = read-out: Pselectin, SELP (gene 6403); assay: BSK_4H_Pselectin: BioMAP Diversity Plus: 4H Assay for Pselectin Biomarker Activity (AID 2283026); conditions: primary human endothelial cells (HUVEC); actives raise or lower the signal
Procedure, shortened: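 HUVEC, 24 h chemical exposure; P-selectin read by ELISA. Bidirectional curve fit vs DMSO baseline; gain or loss of signal scored.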

[4] = BSK_4H_SRB: Viability Assessment in the BioMAP Diversity Plus: 4H Assay (AID 2283027); conditions: primary human endothelial cells (HUVEC);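 also: cells exposed to compound for 24 h before staining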;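 as to AC50: curves fitted both ways versus DMSO so AC50 may be loss or gain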
Procedure, shortened: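 Cytotoxicity readout: sulforhodamine B (0.1%) staining of total protein after 10% TCA fixation, measured at 560 nm in human umbilical vein endothelium at 24 h. DMSO set the baseline; fitting was bidirectional.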

[5] = read-out: Urokinase-type plasminogen activator receptor (uPAR), PLAUR (gene 5329); assay: BSK_4H_uPAR: BioMAP Diversity Plus: 4H Assay for Urokinase-type plasminogen activator receptor (uPAR) Biomarker Activity (AID 2283030); conditions: primary human endothelial cells (HUVEC); actives raise or lower the signal
Procedure, shortened: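 Endpoint derived via bidirectional curve fitting against DMSO baseline; readout was ELISA detection of uPAR on umbilical vein endothelial cells at 24 h post-treatment, with SRB-stained parallel cultures assessing cytotoxicity.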

[6] = read-out: Plasminogen activator inhibitor-1 (PAI1), SERPINE1 (gene 5054); assay: BSK_BE3C_PAI1: BioMAP Diversity Plus: BE3C Assay for Plasminogen activator inhibitor-1 (PAI1) Biomarker Activity (AID 2283037); conditions: primary human bronchial epithelial cells; actives raise or lower the signal
Procedure, shortened: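 ELISA read-out of PAI-1 from human bronchial epithelial primary cells, 24 h post-dosing; bidirectional curve fit vs DMSO baseline, gain or loss of signal scored.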

[7] = read-out: urokinase plasminogen activator (uPA), PLAU (gene 5328); assay: BSK_BE3C_uPA: BioMAP Diversity Plus: BE3C Assay for urokinase plasminogen activator (uPA) Biomarker Activity (AID 2283038); conditions: primary human bronchial epithelial cells; actives raise or lower the signal;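 also: uPA protein level quantified by ELISA in cell cultures; uPA read one day after compound addition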
Procedure, shortened: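 Using confluent primary human lung bronchial epithelial cultures, we dosed chemicals, waited 24 h, then ran a uPA ELISA, fitting bidirectionally against DMSO.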

[8] = read-out: Tissue plasminogen activator (tPA), PLAT (gene 5327); assay: BSK_BE3C_tPA: BioMAP Diversity Plus: BE3C Assay for Tissue plasminogen activator (tPA) Biomarker Activity (AID 2283041); conditions: primary human bronchial epithelial cells; actives raise or lower the signal
Procedure, shortened: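 ELISA read-out of tPA on human primary bronchial epithelial cells, 24 h post-dosing; bidirectional fit vs DMSO negative control/baseline.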

[9] = read-out: Macrophage colony-stimulating factor (MCSF), CSF1 (gene 1435); assay: BSK_CASM3C_MCSF: BioMAP Diversity Plus: CASM3C Assay for Macrophage colony-stimulating factor (MCSF) Biomarker Activity (AID 2283044); conditions: primary human coronary artery smooth muscle cells; actives raise or lower the signal;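 also: M-CSF protein amount quantified by ELISA after 24 h exposure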
[10] = BSK_CASM3C_SRB: Viability Assessment in the BioMAP Diversity Plus: CASM3C Assay (AID 2283050); conditions: primary human coronary artery smooth muscle cells;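 also: total protein by SRB staining as cytotoxicity measure in parallel cultures; cells exposed to compound for 24 h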
[11] = read-out: Thrombomodulin, THBD (gene 7056); assay: BSK_CASM3C_Thrombomodulin: BioMAP Diversity Plus: CASM3C Assay for Thrombomodulin Biomarker Activity (AID 2283051); conditions: primary human coronary artery smooth muscle cells; actives raise or lower the signal;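 also: thrombomodulin protein level measured by ELISA 24 h after dosing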
[12] = read-out: Vascular cell adhesion molecule 1 (VCAM1), VCAM1 (gene 7412); assay: BSK_CASM3C_VCAM1: BioMAP Diversity Plus: CASM3C Assay for Vascular cell adhesion molecule 1 (VCAM1) Biomarker Activity (AID 2283055); conditions: primary human coronary artery smooth muscle cells; actives raise or lower the signal;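 also: VCAM-1 protein level quantified by ELISA on the cells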
[13] = read-out: TIMP metallopeptidase inhibitor 2 (TIMP2), TIMP2 (gene 7077); assay: BSK_KF3CT_TIMP2: BioMAP Diversity Plus: KF3CT Assay for TIMP metallopeptidase inhibitor 2 (TIMP2) Biomarker Activity (AID 2283071); conditions: primary human keratinocytes with fibroblasts; actives raise or lower the signal
Procedure, shortened: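 ELISA readout of TIMP-2 in keratinocyte plus foreskin fibroblast co-cultures (human skin primary cells), 24 h post-dose. Gain or loss of signal fitted relative to DMSO.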

[14] = read-out: Interleukin-8 (IL8), CXCL8 (gene 3576); assay: BSK_LPS_IL8: BioMAP Diversity Plus: LPS Assay for Interleukin-8 (IL8) Biomarker Activity (AID 2283078); conditions: primary human HUVEC with PBMC; actives raise or lower the signal
Procedure, shortened: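 In this LPS system, chemical-treated human umbilical vein endothelium/PBMC co-cultures were harvested at 24 h for IL-8 ELISA.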

[15] = read-out: Monocyte Chemoattractant Protein-1 (MCP1), CCL2 (gene 6347); assay: BSK_LPS_MCP1: BioMAP Diversity Plus: LPS Assay for Monocyte Chemoattractant Protein-1 (MCP1) Biomarker Activity (AID 2283081); conditions: primary human HUVEC with PBMC; actives raise or lower the signal;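 as to AC50: co-culture stimulated with LPS; secreted MCP-1 protein quantified by ELISA in culture supernatant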
Procedure, shortened: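 Values derive from bidirectional fitting against DMSO of ELISA-measured MCP-1 in a human primary endothelial and mononuclear cell co-culture, 24 h after chemical addition under LPS activation.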

CD38, CD38 (gene 952) = assay: BSK_SAg_CD38: BioMAP Diversity Plus: SAg Assay for CD38 Biomarker Activity (AID 2283087); conditions: primary human HUVEC with PBMC; actives raise or lower the signal
Procedure, shortened: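 Measures CD38 on a human endothelial/PBMC co-culture driven by SEB and TSST-1, 24 h after compound exposure, using ELISA with fluorescence detection; DMSO defines baseline for bidirectional curve fitting.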

[16] = read-out: Monocyte Chemoattractant Protein-1 (MCP1), CCL2 (gene 6347); assay: BSK_SAg_MCP1: BioMAP Diversity Plus: SAg Assay for Monocyte Chemoattractant Protein-1 (MCP1) Biomarker Activity (AID 2283090); conditions: primary human HUVEC with PBMC; actives raise or lower the signal
Procedure, shortened: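 Values derive from bidirectional fitting of ELISA-measured MCP1 against DMSO controls. Readings were taken 24 h after dosing human vascular endothelial cells co-cultured with peripheral blood mononuclear cells under superantigen stimulation.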

[17] = read-out: E-selectin (Homo sapiens) (UniProt P16581); assay: BSK_SAg_Eselectin: BioMAP Diversity Plus: SAg Assay for Eselectin Biomarker Activity (AID 2283091); conditions: primary human HUVEC with PBMC; actives raise or lower the signal
Procedure, shortened: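 Endpoint values derive from bidirectional fitting relative to DMSO, using ELISA-measured E-selectin in a human vascular co-culture (umbilical vein endothelium plus PBMC) sampled 24 h after dosing.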

[18] = target: Estrogen receptor beta (Homo sapiens) (UniProt Q92731); assay: OT_ER_ERbERb_0480: Odyssey Thera (OT) 8-hour HEK293T Protein-Complementation Assay for Estrogen Receptor-beta/-beta Homodimer (AID 2283357; active = hit-call score of the fitted dose curve at least 0.9, where 1 is the maximum;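 also: active means signal gain over DMSO baseline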)
Estrogen receptor beta (Homo sapiens), sequence (Q92731 whole entry, looked up, the tested form may be a part): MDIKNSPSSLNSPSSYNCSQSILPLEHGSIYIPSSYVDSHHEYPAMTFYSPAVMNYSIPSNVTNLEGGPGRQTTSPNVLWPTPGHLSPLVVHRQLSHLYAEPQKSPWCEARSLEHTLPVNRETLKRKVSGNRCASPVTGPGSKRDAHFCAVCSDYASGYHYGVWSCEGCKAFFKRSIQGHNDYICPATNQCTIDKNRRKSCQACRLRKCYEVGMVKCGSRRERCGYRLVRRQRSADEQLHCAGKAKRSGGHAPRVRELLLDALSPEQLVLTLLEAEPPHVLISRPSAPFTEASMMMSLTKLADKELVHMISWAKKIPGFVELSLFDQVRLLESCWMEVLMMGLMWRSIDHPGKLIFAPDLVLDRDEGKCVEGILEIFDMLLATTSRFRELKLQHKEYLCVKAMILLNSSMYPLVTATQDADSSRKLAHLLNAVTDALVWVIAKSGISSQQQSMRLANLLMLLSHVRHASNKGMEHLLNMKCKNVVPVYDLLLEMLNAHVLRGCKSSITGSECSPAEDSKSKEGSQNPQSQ
Procedure, shortened: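 Fluorescence gain from complemented reporter fragments on ER-beta LBD homodimer in HEK293T was quantified against DMSO controls after 8 h treatment, fixation in 4% formaldehyde and Draq5 staining.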

[19] = target: Steroid hormone receptor ERR1 (Homo sapiens) (UniProt P11474); assay: ATG_ERRa_TRANS: Attagene TRANS-FACTORIAL HepG2 Assay for human Estrogen-Related Receptor alpha (ERRa) (AID 2282971; active = hit-call score of the fitted dose curve at least 0.9, where 1 is the maximum); conditions: HepG2 Attagene TRANS reporter, ERRa transactivation
Steroid hormone receptor ERR1 (Homo sapiens), sequence (P11474 whole entry, looked up, the tested form may be a part): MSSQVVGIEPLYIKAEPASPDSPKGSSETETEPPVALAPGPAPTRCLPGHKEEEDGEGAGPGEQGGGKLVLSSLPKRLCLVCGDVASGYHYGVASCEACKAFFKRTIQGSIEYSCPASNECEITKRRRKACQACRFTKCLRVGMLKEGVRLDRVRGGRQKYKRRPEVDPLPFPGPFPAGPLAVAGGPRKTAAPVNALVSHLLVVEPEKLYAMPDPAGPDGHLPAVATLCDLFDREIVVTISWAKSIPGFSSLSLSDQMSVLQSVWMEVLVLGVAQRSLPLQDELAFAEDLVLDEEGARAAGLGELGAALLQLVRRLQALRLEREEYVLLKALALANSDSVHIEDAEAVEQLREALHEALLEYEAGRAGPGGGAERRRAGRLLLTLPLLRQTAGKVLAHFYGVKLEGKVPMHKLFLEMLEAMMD
Procedure, shortened: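 Signal gain relative to DMSO for an ERRa-Gal4 chimeric receptor, read as reporter mRNA by RT-PCR/capillary electrophoresis. Human HepG2 liver cells, transient multiplex reporter transfection, 24 h chemical exposure.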

Measured: AC50

E-selectin (Homo sapiens), sequence (P16581 whole entry, looked up): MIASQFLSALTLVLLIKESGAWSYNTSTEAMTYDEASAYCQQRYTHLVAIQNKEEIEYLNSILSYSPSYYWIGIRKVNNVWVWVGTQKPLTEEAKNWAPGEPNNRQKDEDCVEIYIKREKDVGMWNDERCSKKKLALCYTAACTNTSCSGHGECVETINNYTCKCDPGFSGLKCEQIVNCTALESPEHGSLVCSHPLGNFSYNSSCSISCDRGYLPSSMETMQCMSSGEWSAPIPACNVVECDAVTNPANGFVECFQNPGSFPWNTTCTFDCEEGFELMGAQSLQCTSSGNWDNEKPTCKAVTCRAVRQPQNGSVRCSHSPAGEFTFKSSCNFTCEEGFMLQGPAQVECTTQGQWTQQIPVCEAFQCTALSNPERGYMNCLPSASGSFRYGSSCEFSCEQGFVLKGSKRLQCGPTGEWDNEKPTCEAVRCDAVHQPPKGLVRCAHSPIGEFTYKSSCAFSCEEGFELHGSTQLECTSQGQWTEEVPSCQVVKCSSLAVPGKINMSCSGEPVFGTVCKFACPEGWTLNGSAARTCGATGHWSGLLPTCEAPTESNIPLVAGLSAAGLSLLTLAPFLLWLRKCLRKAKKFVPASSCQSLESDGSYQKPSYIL

CC(C)(c1cc(Cl)c(O)c(Cl)c1)c1cc(Cl)c(O)c(Cl)c1
inactive: [6] | [7] | [8] | [11] | [18]
active: [1] 20 µM | [2] 28.9 µM | [3] 27.8 µM | [4] 29 µM | [5] 30.2 µM | [9] 20 µM | [10] 31.6 µM | [12] 20 µM | [13] 5.51 µM | [14] 32.5 µM | [15] 31.3 µM | CD38, CD38 (gene 952) 26.6 µM | [16] 31.9 µM | [17] 23.5 µM

Cl/C=C\CCl
inactive: [19]

O=[N+]([O-])c1ccc(Cl)cc1
not listed: [19]
inactive: all other assays above

CCNCC
inactive: [19]

N#Cc1cc(I)c(O)c(I)c1
inactive: [19]

c1ccc2c(c1)CCCC2
inactive: [18]

Cc1cc(C)c(C2=C(OC(=O)CC(C)(C)C)C3(CCCC3)OC2=O)c(C)c1
inactive: [18]

C=CC(=O)OCCO
inactive: [18]

c1ccc(Nc2ccc3ccccc3c2)cc1
active: [1] 31.9 µM | [2] 33 µM | [4] 32.5 µM | [5] 31.3 µM | [6] 20 µM | [9] 20 µM | [11] 8.69 µM | [13] 15.8 µM
not listed: [18]
inactive: all other assays above

CCC1CCC(=O)O1 (centres undefined)
inactive: [18]

O=C(O)CCl
inactive: [18]

O=C1C=CC(=O)C=C1
inactive: [1] | [2] | [3] | [4] | [5] | [7] | [8] | [9] | [10] | [14] | [15] | [16]
active: [1] 32.9 µM | [2] 35.6 µM | [3] 14.1 µM | [4] 28.7 µM | [6] 1.68 µM and 14.6 µM | [8] 34.9 µM | [9] 12.1 µM | [10] 4.88 µM | [11] 8.44 µM and 20 µM | [12] 9.42 µM and 24.7 µM | [13] 28.7 µM and 12.4 µM | [14] 23.6 µM | [15] 32.6 µM | CD38, CD38 (gene 952) 30.4 µM and 25.7 µM | [16] 31.4 µM | [17] 30.7 µM and 25.2 µM

COC(=O)COc1ccc(Cl)cc1Cl
inactive: [19]

CC(=O)c1cc2c(cc1C)C(C)(C)C(C)CC2(C)C (centres undefined)
active: [18] 5.28 µM

CCOC(=O)C1OC1(C)c1ccccc1 (centres undefined)
inactive: [18]

O=C1C(Cl)=C(Cl)C(=O)C(Cl)=C1Cl
inactive: [7] | [8] | [11]
active: [1] 20 µM | [2] 29.2 µM | [3] 12.8 µM | [4] 11.9 µM | [5] 31.9 µM | [6] 20 µM | [9] 20 µM | [10] 20 µM | [12] 15.3 µM | [13] 12.1 µM | [14] 29 µM | [15] 30.8 µM | CD38, CD38 (gene 952) 28.5 µM | [16] 37.9 µM | [17] 25.9 µM

COCC(=O)N(c1c(C)cccc1C)N1CCOC1=O
not listed: [18]
inactive: all other assays above

C=COCCCl
inactive: [19]

ClC1=C(Cl)[C@]2(Cl)[C@@H]3[C@@H](Cl)[C@H](Cl)C[C@@H]3[C@@]1(Cl)C2(Cl)Cl
inactive: [19]

CC(C)CCCCCCCOP(=O)(Oc1ccccc1)Oc1ccccc1
inactive: [19] | [2] | [7] | [11] | [12] | [14]
active: [1] 20 µM | [3] 15.1 µM | [4] 20 µM | [5] 29.1 µM | [6] 3.97 µM | [8] 3.21 µM | [9] 0.173 µM | [10] 20 µM | [13] 16.1 µM | [15] 20 µM | CD38, CD38 (gene 952) 25.9 µM | [16] 20 µM | [17] 24.4 µM
